Experimental data published in ChEMBL document CHEMBL4888484, “Replenishing the malaria drug discovery pipeline: Screening and hit evaluation of the MMV Hit Generation Library 1 (HGL1) against asexual blood stage Plasmodium falciparum ,using a nano luciferase reporter read-out” (2022).
Screen size: about 4,800 compounds; about 420 (8.8%) showed an effect of 50% or more. What follows is part of a selection rich in strong results, with near analogues and random picks from the rest.

tested on: Plasmodium falciparum; assay: Confirmatory screen in NF54 nanoGlo assay, in single point, at 2uM, 72h; type: functional, Erythrocyte; settings: timepoint 72 hour

Row | SMILES | % Inhibition
1 | Cc1nc2cc(NC(=O)[C@@]3(C)CCCN(C(=O)c4ccccc4)C3)ccc2o1 | 57%
2 | N#Cc1cc(N2CCc3ccccc3C2)nc2ccccc12 | 2%
3 | CN(C(=O)c1ccccc1Br)C(C)(C)C | -10%
4 | O=C(c1cc2ncccn2n1)N1CCc2ccccc2C1 | -3%
5 | CCN(CC)CCn1c2ccccc2n2cc(-c3ccc(Br)cc3)nc12 | 59%
6 | Cc1ccccc1S(=O)(=O)NCc1nnc(C(=O)Nc2ccc(F)cc2F)s1 | -5%
7 | Cc1nc2cc3c(cc2n1CC(=O)Nc1ccc(Cl)cc1)OCCCO3 | -4%
8 | CCc1ccc(CN2C(=O)c3c(C(=O)OC)ncn3C[C@@]2(C)C(=O)NC2CCCC2)cc1 | -6%
9 | CCS(=O)(=O)Nc1ccc(S(=O)(=O)NC[C@@H](c2ccccc2OC)N2CCCCC2)c(C)c1 | -1%
10 | O=C(Nc1ccc(C2(c3ccc(NC(=O)c4ccc(F)cc4)cc3)c3ccccc3C(=O)c3ccccc32)cc1)c1ccc(F)cc1 | 67%
11 | O=C(Nc1ccncc1)c1nc(N2CCCC2)ncc1Br | -5%
12 | CNC(=O)[C@@H]1C[C@H](NCc2cc(OC)c(OC)c(OC)c2)CN1CC(c1ccccc1)c1ccccc1 | 63%
13 | O=C(Nc1onc2c1CCC2)c1ccc2ccccc2c1 | 45%
14 | Cc1ccc(-c2cn3c4ccccc4nc3n2CCN2CCN(C)CC2)cc1 | 2%
15 | Cc1nc(-c2ccc(NCc3cc4ccccc4o3)nc2)[nH]c(=O)c1C | -10%
16 | Cn1ncnc1CCNC(=O)NC(C1CCCC1)C1CCCC1 | 1%
17 | COc1ccc(-n2nc(C(=O)N3CCN(c4ccccc4)CC3)c(=O)cc2OC)cc1 | -5%
18 | COc1ccc(OCC(=O)Nc2ccc(N3CCn4c(nc5ccccc54)C3)cc2Cl)cc1 | -8%
19 | Cc1cccc(Cn2ccc(-c3cccc(OCc4ccc(Cl)cc4Cl)c3)n2)c1 | -4%
20 | N[C@H]1C[C@@H](c2cc(N3CCN(C4CCCCC4)CC3)nc(N3CCCC3)n2)C1 | 44%
21 | COc1ccc(CCNC(=O)c2cc3n(n2)CCN(Cc2cccc(F)c2)C3=O)cc1OC | 17%
22 | Cc1ccc(C(=O)N[C@@H](C)CCc2ccccc2)cc1S(=O)(=O)N1CCN(C)CC1 | -20%
23 | O=c1cc2n(c(=O)[nH]1)CC(c1ccccc1)=NN2 | 4%
24 | Cc1ccc(NC(=O)Cn2c(=O)n(Cc3ccco3)c(=O)c3ccccc32)c(C)c1 | -12%
25 | Cc1nc(C)c(CN2C(=O)C3CCCCC3C2=O)s1 (stereo not drawn) | -2%

Row | SMILES | % Inhibition
26 | CCn1c(=O)c(N2CCN(C(=O)Nc3cccc(C(F)(F)F)c3)CC2)nc2ccccc21 | -2%
27 | Cn1c(=O)c2c(ncn2CC(=O)N(Cc2ccccc2)C2CC2)n(C)c1=O | -4%
28 | CCCC1(c2ccncc2)CC(C)OC1=O (stereo not drawn) | -1%
29 | CC[C@H]1Cn2c(C(=O)N3CCN(C(=O)c4ccco4)CC3)cc3c(Cl)ccc(c32)O1 | -17%
30 | CC1(C)CCC[C@@H]1NS(=O)(=O)c1ccc(C(=O)N2CCOCC2)cc1 | 4%
31 | Cc1cccc(OCc2nn3c([C@H]4CCCN(S(C)(=O)=O)C4)nnc3s2)c1 | -6%
32 | CC(=O)Nc1cccc(C#CCN2CCN(c3ccc(F)cc3)CC2)c1 | -5%
33 | Cc1cccc(CN(Cc2cccc(C)n2)C[C@H]2CCCCO2)n1 | 90%
34 | CC(C)c1ccc(-c2nc(CN3CCCCC3)cc(CN3CCCCC3)c2O)cc1 | 96%
35 | CNC(=O)[C@@H](NC(=O)CNC(=O)c1ccc(Cl)cc1)C(C)(C)C | -11%
36 | COC(=O)Nc1nc(-c2ccccc2)c(-c2nc3ccccc3c(=O)n2-c2ccc(OC)cc2)s1 | 5%
37 | CCCn1nccc1C(=O)NCCCn1ncc2c(C)cccc21 | -2%
38 | CCCN1CC(=O)N(c2ccc(C)cc2)[C@@H]2CS(=O)(=O)C[C@@H]21 | 4%
39 | O=C(COc1ccc(Cl)cc1)n1c2ccccc2c2ccccc21 | -3%
40 | COc1cccc(C2C(NC(=O)c3ccoc3)CCN2C2CC2)c1 (stereo not drawn) | -10%
41 | O=c1[nH]c2cc3c(cc2c(=O)n1Cc1nc(-c2ccc(Cl)cc2)no1)OCO3 | -1%
42 | COC(=O)[C@@H](NC(=O)NC1CCCCC1)C(C)(C)C | -2%
43 | CCc1n[nH]c(C(=O)N2CC3CCCN3CC2CC)c1Br (stereo not drawn) | 7%
44 | CC(C)CC(=O)N=c1nc(S)ss1 | -4%
45 | O=C(O)Cc1ccc(OCc2nc(-c3ccsc3)no2)cc1 | -2%
46 | Cn1cc(-c2ccc(Cl)cc2)c2ncn(CC(=O)Nc3cccc(Cl)c3)c(=O)c21 | -5%
47 | O=C(Nc1c(S(=O)(=O)c2ccccc2)c2nc3ccccc3nc2n1CCc1ccccc1)c1ccc(Cl)cc1 | 102%
48 | Cn1ccnc1[C@@H]1CCCN1S(=O)(=O)c1c2c(nn1C)CCCC2 | 4%
49 | O=C(NC1CCCCCC1)c1cn(CC2(O)CCN(Cc3ccccc3)CC2)nn1 | -4%
50 | O=C(Nc1nc(Cc2ccccc2)cs1)C1CCOCC1 | 2%

Row | SMILES | % Inhibition
51 | CC(C)N(C)CC1CCN(C(=O)c2cc(-c3ccccc3)c(N3CCOCC3)s2)CC1 | -4%
52 | CC1CN(C(=O)COc2ccc3oc4ccccc4c3c2)CC(C)O1 (stereo not drawn) | -3%
53 | Cc1ccc(Cl)c2ccc(NC(=O)CCNC(N)=O)nc12 | 0%
54 | Cc1ccc(C)n1-c1ccc(Cl)c(C(=O)NC[C@H]2COCCO2)c1 | -4%
55 | O=C(NC[C@H]1CCS(=O)(=O)C1)c1ccc2[nH]c3c(c2c1)CCCC3 | -6%
56 | Cc1ccc([C@@H]2c3cccn3CCCN2Cc2cccs2)cc1C | 10%
57 | COCCc1cc(NC(=O)Nc2sc(-c3ccccc3)nc2C)n(C)n1 | 14%
58 | CCc1ccc(C2=Nc3cccnc3N(CC(=O)Nc3c(C)cc(C)cc3C)C(=O)C2)cc1 | -4%
59 | Cc1c(Cl)c(C(F)(F)F)nn1[C@@H](C)C(=O)NC1CCN(C(C)C)CC1 | -4%
60 | COc1ccccc1CNC(=O)c1cnn2c(-c3ccc(Cl)cc3)ccnc12 | -4%
61 | C[C@H](Oc1ccccc1)C(=O)N1CCC(c2nc(-c3ccc4c(c3)OCO4)no2)CC1 | 6%
62 | Cc1nn(C)c2c(N3CCc4ccccc4C3)nc(C3CC3)nc12 | -7%
63 | CCOC[C@@H](O)CN(Cc1c(C)nn(-c2ccccc2)c1Oc1cccc(C)c1)C1CC1 | 10%
64 | O=C(CNC1=NC(=O)C(c2ccccc2)(c2ccccc2)N1)NCc1ccc(F)cc1 | -1%
65 | COc1cc(NC(=O)N[C@@H](C)C(=O)N2CCc3ccccc32)cc(OC)c1 | 4%
66 | Cc1ccc(-c2nn[nH]n2)cc1-n1cccn1 | -2%
67 | Cn1cncc1CC(=O)Nc1ccnc(NC(=O)OC(C)(C)C)c1 | 96%
68 | CN(CC(=O)Nc1ncccn1)S(=O)(=O)c1ccc2c(c1)OCCCO2 | -7%
69 | Cc1cccc(NC(=O)N2CCCCCC2)n1 | 1%
70 | O=S(=O)(c1ccccc1Br)N1CC[C@H]1c1ccccc1 | -6%
71 | COc1ccc(C)cc1NC(=O)c1nn(-c2ccccc2)c2ccccc2c1=O | 17%
72 | Cc1cc2c(cc1C)[C@H](C(=O)Nc1cc(C(N)=O)ccc1Cl)CO2 | -1%
73 | CC1CC(C(=O)Nc2[nH]c(=O)ncc2F)CC(C)(C)C1 (stereo not drawn) | 92%
74 | COc1ccc(CCc2nnc3n2CCOC3)cc1 | -4%
75 | Cc1ccc(S(=O)(=O)c2c(C)cc(-c3ccccc3)nc2N2CCOCC2)cc1 | 0%

Row | SMILES | % Inhibition
76 | O=C(O)Cc1sc(-c2ccc(Cl)cc2)nc1-c1ccc(Oc2ccccc2)cc1 | 0%
77 | C[n+]1ccccc1/C=C/c1c[nH]c2ccccc12 | 90%
78 | COc1cc2c(cc1OC)C(Nc1cc(C)ccc1C)=NC(C)(C)C2 | -7%
79 | CC(C)(C)C(=O)Nc1cc(Br)c(O)c(Br)c1 | 3%
80 | COc1ccc(CC(=O)N(c2ccccc2)c2ccccc2)cc1 | 21%
81 | Cc1ccc([C@H]2C=NN(c3ccc(Br)cc3)C2=O)cc1 | 20%
82 | O=C(NCc1ccncc1)c1cc(C(=O)C2CCCCC2)c[nH]1 | -7%
83 | CC(C)c1nc(CN(C)[C@@H](C)C(=O)Nc2nccs2)cs1 | 22%
84 | CCC(C)(CC)[C@@](O)(C#CC[N+]1(Cc2ccccc2Cl)CCCCC1)c1ccccc1 | 4%
85 | c1cncc(CN2CCN(C3CCCCCC3)CC2)c1 | 3%
86 | CCOC(=O)C1CCC(CN(Cc2ccc(OC)cc2)S(=O)(=O)c2cc(C(=O)Nc3ccc(OCC)cc3)ccc2F)CC1 (stereo not drawn) | 50%
87 | COc1nc(-c2cccc(C(=O)NCC3CCOCC3)c2)ncc1F | 66%
88 | Cc1noc(C)c1CN1C[C@@H]2Oc3cc(F)ccc3C(=O)N(C)[C@@H]2C1 | 92%
89 | CN(C)CCN(C)c1ccc(Br)cc1NCc1cncn1C | 16%
90 | C[C@]1(C(=O)O)Nc2ccccc2-c2nc(=O)c(-c3ccccc3)nn21 | -2%
91 | N[C@H]1COc2ccc(Br)cc2C1=O | -3%
92 | Cc1ccc(NC(=O)Nc2cccc(-c3ccc(N4CCN(C)CC4)nn3)c2)cc1C | 10%
93 | CCn1nccc1CNc1cc(Cl)cc2c1OCC2 | -8%
94 | Cc1n(CC(=O)c2ccccc2)c2ccccc2[n+]1CC(=O)c1ccccc1 | 68%
95 | CCOC(=O)c1cn(CC)c2cc(NC3CCCCC3)c(F)cc2c1=O | 78%
96 | Cc1cc(C(=O)NCCCN2CCCC2=O)nn1C(F)F | -13%
97 | COC1(C)CC(NC(=O)C(C(C)C)N2CCCS2(=O)=O)C1(C)C (stereo not drawn) | -9%
98 | COc1ccc2c(c1)CN(c1nnc(C3CC3)o1)CC2 | 7%
